Test results as given in PubChem BioAssay (NCI).
About 83,000 compounds went through this panel and 20% of them were active in at least one assay; those are over-represented in the sample as a whole.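 Values shown are percent growth following 48 h exposure of cells in 96-well plates to a single concentration of compound; below 10 was considered active.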 The source made the active and inactive calls.

What was measured:
Experiment in all cases: NCI-60 one-dose screen, 48 h (100 = growth as untreated, 0 = no growth, -100 = all killed)
Conditions in all cases: 10 µM
[1] = system: HCT-15 colon
[2] = system: HT29 colon
[3] = system: SNB-75 CNS
[4] = system: SNB-19 CNS
[5] = system: U251 CNS
[6] = system: PC-3 prostate
[7] = system: SK-MEL-5 melanoma
[8] = system: UACC-62 melanoma
[9] = system: LOX IMVI melanoma
[10] = system: SK-MEL-28 melanoma
[11] = system: SK-MEL-2 melanoma
[12] = system: EKVX NSCLC
[13] = system: UO-31 renal
[14] = system: TK-10 renal
[15] = system: ACHN renal
[16] = system: CAKI-1 renal
[17] = system: A498 renal
[18] = system: CCRF-CEM leukemia
[19] = system: MOLT-4 leukemia

Measured: growth

COc1ccc2oc(=O)cc(C3c4ccc([nH]4)C(c4cc(=O)oc5ccc(OC)cc45)c4ccc([nH]4)C(c4cc(=O)oc5ccc(OC)cc45)c4ccc([nH]4)C(c4cc(=O)oc5ccc(OC)cc45)c4ccc3[nH]4)c2c1 (stereo not drawn)
inactive: [3] 19.3% | [4] 26% | [6] 30.4% | [12] 27.8%
active: [1] -62.4% | [2] -41.5% | [5] 1.28% | [7] -4.6% | [8] -8.02% | [9] -60.4% | [10] 1.37% | [11] 1.72% | [13] -44.9% | [14] -32.1% | [15] 1.03% | [16] -22.1% | [17] -17.4% | [18] 0.0782% | [19] -8.61%

O=S(=O)(NC1c2ccccc2Oc2ccccc21)c1cc(Cl)ccc1Cl
inactive: [1] 93.7% | [2] 91.4% | [3] 90.2% | [4] 97.2% | [5] 95.7% | [6] 88.9% | [7] 94.6% | [8] 93.2% | [9] 96.1% | [10] 110% | [11] 103% | [12] 98.6% | [13] 79.3% | [14] 95.6% | [15] 82.7% | [16] 88.7% | [17] 94.3% | [18] 74.8% | [19] 96.7%

CN1/C(=C\C(I)C(I)C2=[N+](C)c3ccccc3C2(C)C)C(C)(C)c2ccccc21 (stereo not drawn)
inactive: [1] 13.8% | [3] 14.5% | [4] 18.9% | [8] 19.4% | [9] 12% | [10] 28.5% | [14] 18.7% | [16] 21.5% | [18] 12.1%
active: [2] 4.84% | [5] 7.67% | [6] 5.52% | [7] -97.4% | [11] -13% | [12] 7.21% | [13] -1.6% | [15] 4.88% | [17] -2.55% | [19] -12.5%

O=C1CC[C@@H](C(=O)N[C@H]2CSSC[C@@H](C(=O)NCCc3ccccc3)NC(=O)[C@H](Cc3ccccc3)NC(=O)[C@@H]3CCCN3C(=O)[C@@H]3CCCN3C2=O)N1
inactive: [1] 102% | [2] 102% | [3] 92.7% | [4] 102% | [5] 96.8% | [6] 84.1% | [7] 100% | [8] 94.6% | [9] 94.1% | [10] 102% | [11] 94.2% | [12] 101% | [13] 99.1% | [14] 86.9% | [15] 104% | [16] 97.3% | [17] 91.2% | [18] 69.4% | [19] 85.8%

Nc1cc(O)cc(O)c1
inactive: [1] 97.9% | [2] 95% | [3] 91.8% | [4] 96.5% | [5] 104% | [6] 96.6% | [7] 109% | [8] 94.7% | [9] 95% | [10] 101% | [11] 98.7% | [12] 97.1% | [13] 97.8% | [14] 87.4% | [15] 105% | [16] 96.2% | [18] 114% | [19] 104%

CCCCOCCOCCOCc1cc2c(cc1Br)OCO2
inactive: [1] 97.1% | [2] 92.6% | [3] 99.7% | [4] 106% | [5] 94.9% | [6] 93.2% | [7] 97.8% | [8] 89.9% | [9] 106% | [10] 106% | [11] 92% | [12] 104% | [13] 76.7% | [14] 96.3% | [15] 98.8% | [16] 98.5% | [18] 99.8% | [19] 92.3%

O=C1CC(c2cccc(-c3cccnc3)c2)=Nc2ccc(Br)cc2N1
active: [7] 8.01% | [14] -9.34% | [17] -4.26%
inactive: [1] 61.9% | [2] 56.6% | [3] 11.6% | [4] 62.9% | [5] 27.2% | [6] 30.8% | [8] 47.3% | [9] 55.8% | [10] 67.5% | [11] 49.5% | [12] 36.9% | [13] 41.9% | [15] 27.5% | [16] 49.9% | [18] 50.8% | [19] 27.1%

CCOC(=O)[C@@H](Cc1ccccc1)NC(=O)c1[nH]c2ccc(Cl)cc2c(=O)c1C
inactive: [1] 40.7% | [2] 91.7% | [3] 95.9% | [4] 94.3% | [5] 71.7% | [6] 80.7% | [7] 81.6% | [8] 86.6% | [9] 95.8% | [10] 104% | [11] 89% | [12] 97.4% | [13] 84.7% | [14] 91.3% | [15] 95.6% | [16] 86.6% | [17] 143% | [19] 93.3%

O=C(O)CCCCSCCCCC(=O)O
inactive: [1] 106% | [2] 90.4% | [3] 95.7% | [4] 108% | [5] 93.3% | [6] 96.8% | [7] 93.9% | [8] 109% | [9] 109% | [10] 114% | [11] 93.2% | [12] 106% | [13] 92.7% | [14] 92% | [15] 104% | [16] 100% | [17] 118% | [18] 95.8% | [19] 93.1%

Cc1c(C(=O)N[C@H](CO)Cc2ccccc2)[nH]c2ccc(Cl)cc2c1=O
inactive: [1] 100% | [2] 90.1% | [3] 99.9% | [4] 106% | [5] 92.7% | [6] 97.6% | [7] 99% | [8] 92.9% | [9] 97.9% | [10] 114% | [11] 95.7% | [12] 94.4% | [13] 98.2% | [14] 94.5% | [15] 101% | [16] 94.8% | [17] 98% | [18] 94.8% | [19] 92.2%

NC1CCC(Nc2nc(NCc3ccc(-c4ccco4)nc3)c3ncn(C4CCCC4)c3n2)CC1 (stereo not drawn)
active: [1] 3.49% | [2] -21.9% | [3] -46.9% | [5] 5.19% | [6] -1.27% | [7] -6.6% | [8] -31% | [9] -26.2% | [10] 0.269% | [11] -73.6% | [12] -2.93% | [14] 3.91% | [15] 2.36% | [17] -70.8% | [18] -0.411% | [19] -12.3%
inactive: [4] 14.2% | [13] 10.8% | [16] 17.3%

CCCc1ccnc(NS(=O)(=O)c2ccc(N)cc2)n1
inactive: [1] 105% | [2] 72.9% | [3] 88.2% | [4] 76.6% | [5] 54.6% | [6] 60.7% | [7] 84.3% | [8] 85.7% | [9] 82.9% | [10] 78.9% | [11] 97.7% | [12] 58.5% | [13] 86.5% | [14] 93.4% | [15] 112% | [16] 103% | [18] 46.4% | [19] 81.9%

C[C@H](NC(=O)[C@@H]1CSSC[C@@H](NC(=O)Cc2nc3ccccc3cc2O)C(=O)NCC(=O)N1C)c1ccccc1
active: [19] -17.2%
inactive: [1] 102% | [2] 100% | [3] 150% | [4] 95.2% | [5] 95.7% | [6] 81.2% | [7] 82.5% | [8] 77.9% | [9] 31.3% | [10] 67.4% | [11] 82.3% | [12] 99.5% | [13] 92% | [14] 109% | [15] 96.8% | [16] 99.7% | [17] 120% | [18] 20.1%

CC(C)(C)c1ccc(OCCCCCCN2CCNCC2)cc1
active: [1] 6.25% | [8] -32.2% | [9] -16.7%
inactive: [2] 25% | [3] 53.7% | [4] 66.2% | [5] 30.7% | [6] 39.6% | [7] 50.4% | [10] 59.1% | [11] 82% | [12] 69.9% | [13] 72.8% | [14] 90.8% | [15] 70.6% | [16] 75.9% | [17] 86.1% | [19] 31.3%

CCCCn1c(=O)[nH]c(N)c(C(c2ccc(Cl)cc2)c2c(N)[nH]c(=O)n(CCCC)c2=O)c1=O
inactive: [1] 76.9% | [2] 24.6% | [3] 57.1% | [4] 47.9% | [5] 35.8% | [6] 32% | [8] 41.3% | [9] 41.2% | [10] 44.7% | [12] 48.6% | [13] 95.4% | [14] 50.7% | [15] 67.2% | [16] 90.7% | [17] 89.3%
active: [7] -11.3% | [11] 6.4% | [19] -11.8%

COC(=O)[C@]12CC[C@@H](C)[C@H](C)[C@@H]1C1=CC[C@@H]3[C@@]4(C)CC(=O)[C@H](O)[C@@](C)(CO)[C@@H]4C(=O)C[C@@]3(C)[C@]1(C)CC2
inactive: [4] 16.6% | [10] 21.8% | [14] 22.1%
active: [1] -15.1% | [2] -25.6% | [3] -0.588% | [5] -43.5% | [6] -22.3% | [7] -80.3% | [8] -57.2% | [9] -77.9% | [11] -4.44% | [12] 3.1% | [13] -75.4% | [15] -51.5% | [16] -66.4% | [17] -11.3% | [18] -13.7% | [19] -31.8%
